Test results from the supplement of paper PMC10849652.
Targets with a hit are over-represented here; the source holds about 7,900 in all. About 0.6% of all pairs of compound and target were hits.

Each target was assayed with C1CCN(C1)C(=O)NC2=CC=CC(=C2)NC3=NC=C(C(=N3)NCCC4=CN=CN4)Br (assay: log2 fold change, soluble protein after heating vs DMSO (PISA); higher = thermal stabilisation; K562 cells, 10 uM, 30 min; active = over 0.2 and 3.5 SD of the protein, either way, in both replicates (recomputed)).
Procedure, shortened: (§1)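 Soluble protein was defined as the supernatant after 21,000xg for 90 min. It came from K562 cells at 2×10^6 cells/mL given 10 μM compound for 30 min, heated in aliquots for 3 min across 48°C-58°C, pooled, and extracted in PBS with 0.5% NP-40 at 4°C, and was quantified by TMTpro 16plex LC-MS/MS with equalised channel sums. Thermal stability against control samples, from duplicates, is reported as log2 fold change.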

UniProt P49757, sequence (P49757 whole entry, looked up): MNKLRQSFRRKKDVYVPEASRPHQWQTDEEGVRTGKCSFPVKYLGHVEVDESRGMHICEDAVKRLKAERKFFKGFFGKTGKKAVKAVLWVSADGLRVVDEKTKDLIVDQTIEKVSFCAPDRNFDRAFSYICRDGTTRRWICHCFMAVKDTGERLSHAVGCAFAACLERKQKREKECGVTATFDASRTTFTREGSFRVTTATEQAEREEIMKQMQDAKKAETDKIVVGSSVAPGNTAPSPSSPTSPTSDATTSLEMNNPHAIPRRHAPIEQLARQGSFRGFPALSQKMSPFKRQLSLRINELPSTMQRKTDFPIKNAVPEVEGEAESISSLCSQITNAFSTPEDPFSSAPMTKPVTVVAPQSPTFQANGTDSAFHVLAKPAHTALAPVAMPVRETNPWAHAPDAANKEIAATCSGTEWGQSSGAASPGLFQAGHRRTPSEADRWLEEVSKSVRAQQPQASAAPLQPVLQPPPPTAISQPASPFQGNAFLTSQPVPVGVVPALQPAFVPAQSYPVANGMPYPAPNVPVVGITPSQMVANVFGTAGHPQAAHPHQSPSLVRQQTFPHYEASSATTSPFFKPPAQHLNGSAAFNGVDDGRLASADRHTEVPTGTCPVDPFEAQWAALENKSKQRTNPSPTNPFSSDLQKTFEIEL
UniProt Q9UK23, sequence (Q9UK23 whole entry, looked up): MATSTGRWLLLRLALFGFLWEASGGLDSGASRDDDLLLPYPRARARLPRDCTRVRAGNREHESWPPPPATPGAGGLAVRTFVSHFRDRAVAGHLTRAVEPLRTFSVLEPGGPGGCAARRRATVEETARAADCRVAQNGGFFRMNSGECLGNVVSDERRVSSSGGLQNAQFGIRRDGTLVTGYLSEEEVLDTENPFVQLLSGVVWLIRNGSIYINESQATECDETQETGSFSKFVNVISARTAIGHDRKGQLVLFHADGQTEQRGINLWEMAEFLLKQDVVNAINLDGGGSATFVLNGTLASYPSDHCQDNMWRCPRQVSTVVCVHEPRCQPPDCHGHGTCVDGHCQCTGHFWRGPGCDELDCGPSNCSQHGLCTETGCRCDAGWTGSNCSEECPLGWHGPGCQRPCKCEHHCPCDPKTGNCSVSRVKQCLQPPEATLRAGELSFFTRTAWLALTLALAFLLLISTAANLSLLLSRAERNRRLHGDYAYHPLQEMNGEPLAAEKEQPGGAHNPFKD
UniProt Q7Z3U7, sequence (Q7Z3U7 whole entry, looked up): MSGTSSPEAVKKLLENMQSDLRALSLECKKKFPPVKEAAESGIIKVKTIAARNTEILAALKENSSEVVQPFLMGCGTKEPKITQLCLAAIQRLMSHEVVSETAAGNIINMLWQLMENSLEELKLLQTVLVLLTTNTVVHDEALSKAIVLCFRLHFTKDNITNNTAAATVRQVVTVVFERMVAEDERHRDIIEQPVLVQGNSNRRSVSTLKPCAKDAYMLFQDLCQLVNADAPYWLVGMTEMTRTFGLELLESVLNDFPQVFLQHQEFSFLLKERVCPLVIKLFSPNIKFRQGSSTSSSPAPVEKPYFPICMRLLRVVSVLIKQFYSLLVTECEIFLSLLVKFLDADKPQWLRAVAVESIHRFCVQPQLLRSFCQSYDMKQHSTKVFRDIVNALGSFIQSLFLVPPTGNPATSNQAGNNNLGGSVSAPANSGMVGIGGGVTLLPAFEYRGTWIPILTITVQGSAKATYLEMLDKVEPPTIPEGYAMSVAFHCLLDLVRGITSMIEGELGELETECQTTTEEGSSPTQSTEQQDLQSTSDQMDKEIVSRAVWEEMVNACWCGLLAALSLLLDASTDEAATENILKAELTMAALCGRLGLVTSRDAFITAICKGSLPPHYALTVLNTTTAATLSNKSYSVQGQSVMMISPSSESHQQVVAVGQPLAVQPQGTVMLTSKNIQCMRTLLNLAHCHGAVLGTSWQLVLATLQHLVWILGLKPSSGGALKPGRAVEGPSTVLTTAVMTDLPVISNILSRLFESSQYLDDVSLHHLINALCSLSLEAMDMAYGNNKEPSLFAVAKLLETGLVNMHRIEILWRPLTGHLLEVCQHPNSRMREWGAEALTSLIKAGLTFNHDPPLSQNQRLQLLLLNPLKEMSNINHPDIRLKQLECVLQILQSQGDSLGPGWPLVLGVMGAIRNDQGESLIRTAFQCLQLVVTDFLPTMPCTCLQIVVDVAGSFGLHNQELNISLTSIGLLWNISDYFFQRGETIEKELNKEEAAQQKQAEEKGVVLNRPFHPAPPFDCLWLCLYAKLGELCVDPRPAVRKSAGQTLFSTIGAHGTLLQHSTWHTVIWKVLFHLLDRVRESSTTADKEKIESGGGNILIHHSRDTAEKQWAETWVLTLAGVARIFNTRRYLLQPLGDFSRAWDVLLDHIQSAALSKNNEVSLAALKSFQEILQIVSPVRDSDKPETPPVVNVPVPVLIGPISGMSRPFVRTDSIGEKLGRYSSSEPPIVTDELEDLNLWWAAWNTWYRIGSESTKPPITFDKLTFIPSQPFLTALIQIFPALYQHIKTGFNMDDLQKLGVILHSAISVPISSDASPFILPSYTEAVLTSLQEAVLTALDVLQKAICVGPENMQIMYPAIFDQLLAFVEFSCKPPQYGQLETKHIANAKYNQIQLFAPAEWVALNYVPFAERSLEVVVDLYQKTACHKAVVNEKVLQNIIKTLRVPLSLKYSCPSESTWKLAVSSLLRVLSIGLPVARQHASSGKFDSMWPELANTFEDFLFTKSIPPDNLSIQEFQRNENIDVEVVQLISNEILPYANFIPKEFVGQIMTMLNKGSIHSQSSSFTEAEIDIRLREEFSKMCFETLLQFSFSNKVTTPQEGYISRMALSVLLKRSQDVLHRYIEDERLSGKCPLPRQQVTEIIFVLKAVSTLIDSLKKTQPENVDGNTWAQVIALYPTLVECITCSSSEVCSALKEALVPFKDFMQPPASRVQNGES
UniProt Q9BVC4, sequence (Q9BVC4 whole entry, looked up): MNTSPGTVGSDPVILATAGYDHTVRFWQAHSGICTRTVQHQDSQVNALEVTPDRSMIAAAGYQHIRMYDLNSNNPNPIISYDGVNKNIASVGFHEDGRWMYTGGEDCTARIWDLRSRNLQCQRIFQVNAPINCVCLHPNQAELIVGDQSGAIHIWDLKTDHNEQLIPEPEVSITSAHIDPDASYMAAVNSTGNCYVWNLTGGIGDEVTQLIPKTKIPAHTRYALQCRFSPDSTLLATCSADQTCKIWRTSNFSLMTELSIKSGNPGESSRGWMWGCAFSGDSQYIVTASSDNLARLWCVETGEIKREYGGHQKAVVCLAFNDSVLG
UniProt P49914, sequence (P49914 whole entry, looked up): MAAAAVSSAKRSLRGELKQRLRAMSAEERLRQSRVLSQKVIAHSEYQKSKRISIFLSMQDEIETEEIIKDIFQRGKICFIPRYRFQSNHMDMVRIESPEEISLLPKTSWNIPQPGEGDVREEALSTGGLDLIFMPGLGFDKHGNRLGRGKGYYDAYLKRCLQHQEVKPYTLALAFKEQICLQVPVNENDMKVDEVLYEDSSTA
UniProt P25208, sequence (P25208 whole entry, looked up): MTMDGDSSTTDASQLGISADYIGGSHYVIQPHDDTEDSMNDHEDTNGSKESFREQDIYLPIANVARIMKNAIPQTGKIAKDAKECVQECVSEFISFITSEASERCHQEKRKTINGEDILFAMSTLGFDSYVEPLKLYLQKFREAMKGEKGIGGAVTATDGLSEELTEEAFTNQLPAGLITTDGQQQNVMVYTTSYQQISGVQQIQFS
UniProt Q96BN8, sequence (Q96BN8 whole entry, looked up): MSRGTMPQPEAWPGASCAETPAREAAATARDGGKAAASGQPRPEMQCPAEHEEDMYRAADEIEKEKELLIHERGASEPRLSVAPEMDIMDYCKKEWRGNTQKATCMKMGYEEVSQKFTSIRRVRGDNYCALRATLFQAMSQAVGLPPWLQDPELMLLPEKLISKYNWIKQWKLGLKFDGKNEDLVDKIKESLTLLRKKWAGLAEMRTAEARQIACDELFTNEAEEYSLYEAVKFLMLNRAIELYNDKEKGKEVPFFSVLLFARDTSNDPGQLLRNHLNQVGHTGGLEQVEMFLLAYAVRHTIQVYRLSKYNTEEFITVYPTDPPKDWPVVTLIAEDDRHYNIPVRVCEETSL
UniProt Q96MF7, sequence (Q96MF7 whole entry, looked up): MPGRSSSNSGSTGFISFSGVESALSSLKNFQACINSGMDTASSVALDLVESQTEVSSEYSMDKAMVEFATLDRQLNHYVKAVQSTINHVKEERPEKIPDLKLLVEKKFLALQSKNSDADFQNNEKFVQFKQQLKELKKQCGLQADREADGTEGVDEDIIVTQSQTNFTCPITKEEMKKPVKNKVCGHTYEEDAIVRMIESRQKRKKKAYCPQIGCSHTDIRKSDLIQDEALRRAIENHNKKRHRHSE
UniProt Q9HBL8, sequence (Q9HBL8 whole entry, looked up): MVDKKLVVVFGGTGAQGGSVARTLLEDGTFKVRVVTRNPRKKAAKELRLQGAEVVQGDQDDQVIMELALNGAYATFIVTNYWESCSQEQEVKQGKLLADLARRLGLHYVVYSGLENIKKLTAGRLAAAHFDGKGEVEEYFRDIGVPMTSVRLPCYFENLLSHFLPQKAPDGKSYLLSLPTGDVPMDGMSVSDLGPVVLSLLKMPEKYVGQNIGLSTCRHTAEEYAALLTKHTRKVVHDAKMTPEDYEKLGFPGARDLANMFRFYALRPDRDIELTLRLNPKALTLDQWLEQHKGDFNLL
UniProt O75438, sequence (O75438 whole entry, looked up): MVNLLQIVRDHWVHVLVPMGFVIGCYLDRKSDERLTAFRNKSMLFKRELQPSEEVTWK
UniProt Q8N6M0, sequence (Q8N6M0 whole entry, looked up): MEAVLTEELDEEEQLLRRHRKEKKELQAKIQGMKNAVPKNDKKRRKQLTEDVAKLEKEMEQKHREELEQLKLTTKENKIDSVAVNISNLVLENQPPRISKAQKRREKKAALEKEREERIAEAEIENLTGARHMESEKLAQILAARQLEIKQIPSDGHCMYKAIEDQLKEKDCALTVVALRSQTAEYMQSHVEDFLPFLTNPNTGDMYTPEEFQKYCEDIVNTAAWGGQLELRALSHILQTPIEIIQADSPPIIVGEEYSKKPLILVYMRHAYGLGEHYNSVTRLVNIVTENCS

log2 fold change, inactive:
NPC1 (UniProt O15118) 0.058
NFX1 (UniProt Q12986) 0.014
NME7 (UniProt Q9Y5B8) -0.039
NOP53 (UniProt Q9NZM5) 0.058
OAT (UniProt P04181) -0.037
NDUFS4 (UniProt O43181) 0.082
OTUD6B (UniProt Q8N6M0) -0.014
NDUFB8 (UniProt O95169) -0.008
NISCH (UniProt Q9Y2I1) 0.039
OSBPL3 (UniProt Q9H4L5) -0.021
NFYB (UniProt P25208) 0.01
NA isoform 3 (UniProt Q4G0T1) 0.058
NUMB (UniProt P49757) -0.087
NFATC3 (UniProt Q12968) -0.01
NAGPA (UniProt Q9UK23) -0.013
OXSR1 (UniProt O95747) -0.008
MTHFD1 (UniProt P11586) 0.013
OTULIN (UniProt Q96BN8) -0.042
NEK3 (UniProt P51956) -0.141
MRPS15 (UniProt P82914) -0.045
NMRAL1 (UniProt Q9HBL8) -0.055
MON2 isoform 5 (UniProt Q7Z3U7) -0.019
NPM3 (UniProt O75607) -0.054
ORC5 (UniProt O43913) -0.13
MLST8 (UniProt Q9BVC4) -0.035
MON1B (UniProt Q7L1V2) -0.005
NRDC isoform 2 (UniProt O43847) -0.046
NDUFA12 (UniProt Q9UI09) 0.028
NDUFB1 (UniProt O75438) -0.05
NCKAP1 isoform 2 (UniProt Q9Y2A7) -0.037
MTHFS (UniProt P49914) -0.014
NUP205 (UniProt Q92621) -0.063
MT-ATP6 (UniProt P00846) -0.073
MLX (UniProt Q9UH92) -0.012
MRFAP1 (UniProt Q9Y605) -0.162
NSMCE2 (UniProt Q96MF7) -0.001
NNMT (UniProt P40261) 0.045

These targets were tested with C1CN(CCC1(CC2=CC=C(C=C2)Cl)N)C3=NC=NC4=C3C=CN4 in the same assay as above.
Procedure, shortened: as §1

log2 fold change, inactive:
NPC1 (UniProt O15118) 0.069
NFX1 (UniProt Q12986) 0.048
NME7 (UniProt Q9Y5B8) -0.248
NOP53 (UniProt Q9NZM5) -0.387
OAT (UniProt P04181) -0.023
NDUFS4 (UniProt O43181) 0.111
OTUD6B (UniProt Q8N6M0) -0.055
NDUFB8 (UniProt O95169) 0.06
NISCH (UniProt Q9Y2I1) -0.032
OSBPL3 (UniProt Q9H4L5) -0.078
NFYB (UniProt P25208) -0.069
NA isoform 3 (UniProt Q4G0T1) 0.071
NUMB (UniProt P49757) 0.021
NFATC3 (UniProt Q12968) -0.027
NAGPA (UniProt Q9UK23) 0.148
OXSR1 (UniProt O95747) 0.007
MTHFD1 (UniProt P11586) 0.032
OTULIN (UniProt Q96BN8) -0.086
NEK3 (UniProt P51956) 0.103
MRPS15 (UniProt P82914) -0.108
NMRAL1 (UniProt Q9HBL8) 0.037
MON2 isoform 5 (UniProt Q7Z3U7) 0.004
NPM3 (UniProt O75607) -0.087
ORC5 (UniProt O43913) -0.026
MLST8 (UniProt Q9BVC4) -0.105
MON1B (UniProt Q7L1V2) -0.006
NRDC isoform 2 (UniProt O43847) 0.049
NDUFA12 (UniProt Q9UI09) -0.031
NDUFB1 (UniProt O75438) -0.006
NCKAP1 isoform 2 (UniProt Q9Y2A7) 0.027
MTHFS (UniProt P49914) -0.12
NUP205 (UniProt Q92621) -0.017
MT-ATP6 (UniProt P00846) -0.042
MLX (UniProt Q9UH92) -0.143
MRFAP1 (UniProt Q9Y605) -0.106
NSMCE2 (UniProt Q96MF7) 0.008
NNMT (UniProt P40261) 0.043
